The campaign covered roughly 1,300 compounds. About 850 (65%) were called active. Roughly 1% stayed inconclusive and do not appear here. How the calls were made is not given here. So high a share suggests a set chosen from earlier hits. The list is a sample of the results. Results with a measured potency or affinity are listed apart.
Each compound was assayed against Dual specificity tyrosine-phosphorylation-regulated kinase 1A (Rattus norvegicus) (UniProt Q63470) (assay: Dyrk1A enzyme activity inhibition – biochemical, cherry-pick, plate reader, 2124-01, dose response (AID 588345)). Settings: Dyrk1A kinase biochemical assay; series mostly up to 12 µM; activity change, negative = inhibition: at the top concentration.

Activity change, negative = inhibition, inactive:
Cc1c(O)ccc2c(CN(C)Cc3ccccc3)cc(=O)oc12 -3.59%
Cc1cccc(C)c1OCCOC(=O)c1n[nH]c2ccccc12 -3.83%
CCOCCOc1nc2c(c(=O)n(C)c(=O)n2C)n1Cc1ccc(C)cc1 2.83%
O=C(O)CSc1ncnc2scc(-c3ccccc3)c12 -3.73%
Cc1ccc(-c2csc3ncnc(SCC(=O)O)c23)cc1 0.983%
O=C1C(Cl)=C(N2CCC(C(=O)O)CC2)C(=O)c2ccccc21 -22.7%
CCc1cc(-c2[nH]ncc2-c2ccc3c(c2)OCO3)c(O)cc1O 11.2%
COc1ccc(-c2nc(N)ncc2-c2ccccc2OC)c(O)c1 -5.21%
CCCCCCCCN1[C@@H](CC(=O)OC)c2cc(C(F)(F)F)ccc2S1(=O)=O 3.68%
Cc1cccc(NC(=S)NNC(=O)c2csc3c2CCC(C)C3)c1 (stereo unspecified) -6.56%
C/C(=N/NC(=O)c1ccc(Br)s1)c1cccnc1 6.46%
O=C(Nc1cccc(-c2nn[nH]n2)c1)c1csc2c1CCCC2 -16.6%
CCc1ccc(C(=O)Nc2cccc(-c3nn[nH]n3)c2)s1 15.5%
C/C(=C/c1oc2ccc(O)cc2c1[N+](=O)[O-])N(C)C -2.65%
CCC(C)[C@H]1CNCCN1CCc1cccc2ccccc12 (stereo partly specified) 8.99%
Cc1cccc(NC(=O)C2NC(=O)CC2c2ccccc2)c1C (stereo unspecified) -8.69%
COc1ccc(-n2nc(C)cc2Nc2ccccc2C(=O)O)cc1 1.42%
CCOC(=O)c1nnc(-c2ccc(C)cc2)nc1Sc1ccc(Cl)cc1 7.04%
O=C(O)c1[nH]c2ccc([N+](=O)[O-])cc2c1-c1ccccc1 6.17%
COCCNc1cc(C)nc2c(-c3ccccc3OC)c(C)nn12 8.67%
CC(=O)Nc1cccc(C(=O)OCC(=O)c2ccc3c(c2)OCO3)c1 -6.5%
Cc1c(Br)c(=O)oc2c(Br)c(O)ccc12 -38%
Oc1ccc(-c2csc(Nc3cccnc3)n2)cc1 -2.93%
Clc1cccc(Cc2nn[nH]n2)c1 -1.14%
CCOCCCNC(=O)/C(C#N)=C/c1cc(Br)c(O)c(Br)c1 17.4%
N#Cc1c(N)nc2c3c(sc(=N)c2c1N)NC(=O)CC3c1c(F)cccc1Cl (stereo unspecified) 9.16%
COc1ccc2c(C#CCCO)c(-c3ccc(S(C)(=O)=O)cc3)sc2c1 -10.2%
O=C(CSc1nc(-c2ccco2)cc(C(F)(F)F)n1)NCCCn1ccnc1 13.6%
Nc1ccc(-c2ccc(C(=O)O)s2)cn1 3.99%
CSc1nc(SCC(N)=O)c2c3c(sc2n1)CN(C)CC3 10.6%
COc1ccc(C(=O)N(Cc2nc(-c3ccc(C)cc3)no2)C(C)C)cc1OC 18.9%
CCc1n[nH]c(=S)n1/N=C/c1c[nH]c2ccc(Br)cc12 -4.88%
COc1cccc(-c2nnc3sc(C4CCCCC4)nn23)c1 14.7%
O=c1nc2n(c3sc4c(c13)CCCC4)C(CBr)CS2 (stereo unspecified) -2.76%
Oc1cc(-c2ccncc2)cc2cccnc12 0.251%
Cc1ccccc1C(=O)NNC(=O)CCCCC(=O)NNC(=O)c1ccccc1C 11%
O=c1cc(-c2ccccc2)c2c(O)cc(O)cc2o1 7.51%
Cc1ccc(-c2cc(O)cc3sc(=O)oc23)cc1C 13.1%
O=C1C=C(c2ccc3c(c2)OCO3)CCC1 -3.2%
CC(=O)Nc1nc(-c2ccc3c(c2)OCO3)cs1 10.1%
CCCN1CCN(c2ncnc3scc(C4COc5ccccc5O4)c23)CC1 (stereo unspecified) 11.1%

Source: PubChem BioAssay AID588345 (Broad Institute, 2011)
